Test results from PubChem BioAssay (NCI).
Values joined by “and” are separate entries in the source; they are usually repeats but may differ in a detail not shown here. Equal entries are not always repeated. About 83,000 compounds went through this panel and 20% of them were active in at least one assay; those are over-represented in the sample as a whole.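 Results are percent growth after 48 hours of single-concentration exposure. 100 means growth as in untreated cells, lower positive values show inhibition; negative values down to -100 show cell death.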 Active and inactive are the calls of the source. The calls were made as follows: active = growth percent below 10; inactive = the rest.

Tested on: KM12 colon
Experiment: NCI-60 one-dose screen, 48 h (100 = growth as untreated, 0 = no growth, -100 = all killed)
Conditions: 10 µM unless noted

Row | Structure (SMILES) | growth
1 | O=C(/C=C/Nc1ccc(S(=O)(=O)Nc2ncccn2)cc1)c1ccc(N=Cc2c(O)[nH]c3ccccc23)cc1 | 37.3% (inactive)
2 | CCCCCN1C(=O)/C(=c2\sc3n(c2=O)C2C(NN=3)N(CC)C(=O)N2CC)c2cccc(C)c21 (stereo unspecified) | 26.6% (inactive)
3 | C#C[C@]1(O)CC[C@H]2[C@@H]3CC=C4c5sc(Nc6ncccc6C)nc5CC[C@]4(C)[C@H]3CC[C@@]21C | 3.23% (active)
4 | O=C1CSC(c2cn(-c3ccccc3)nc2-c2ccc(Cl)cc2)N1c1ccccc1 (stereo unspecified) | 102% (inactive)
5 | CC(=O)Nc1ccccc1-c1nc2ccccc2s1 | 105% (inactive)
6 | O=C(/C=C/c1cccc(Br)c1)c1cccc(OCCCCOc2cccc(C(=O)/C=C/c3cccc(Br)c3)c2)c1 | 98.7% (inactive)
7 | C/C(=C(\c1ccc(O)cc1)c1ccc(OCCN2CCCCCC2)cc1)c1ccc(Cl)cc1 | -96.1% (active)
8 | Clc1ccc(CSc2nnc(-c3ccc(Cl)cc3)n2-c2ccccc2)cc1 | 92.6% (inactive)
9 | O=C(CCCCCCNC(=O)C(O)(O)C(F)(F)F)Nc1nc2ccccc2s1 | 7.52% (active)
10 | CC(C)NC(=O)c1cc(-c2ccc(NC(=O)Nc3ccc(F)c(C(F)(F)F)c3)cc2)nc2cccnc12 | 89.6% (inactive)
11 | COc1ccc(-c2cnc(NC(=O)CCCCCCNC(=O)C(O)(O)C(F)(F)F)s2)cc1 | -47.8% (active)
12 | C/C=C/CC(C)C(O)[C@H](NC(=O)[C@@H]1CCCN1C(=O)[C@](C)(CC)NC(=O)CCCCCCCCC)C(=O)N[C@@](C)(CC)C(=O)N[C@@H](CCC(N)=O)C(=O)N[C@H](CCC(N)=O)C(=O)NC(C)(C)C(=O)NC(C)(C)C(=O)N[C@@H](CCC(N)=O)C(=O)N[C@H](CC(C)C)C(=O)N[C@H](CO)CC(C)C (stereo partly specified) | 21.6% (inactive) and -65% (active)
13 | CC1CC(=O)C2=C(C1)Nc1ccc(Br)cc1CC2c1c[nH]c2ccc(Br)cc12 (stereo unspecified) | 28.1% (inactive)
14 | CC(C)(C)Nc1nc2c(OCCc3ccccc3)cccn2c1-c1cccc(Oc2ccccc2)c1 | 14% (inactive)
15 | CCCC/C(=C\c1ccc(O)c(O)c1)C(=O)NC(Cc1ccccc1)C(=O)C(=O)NCCc1ccc(OC)cc1 (stereo unspecified) | 97.9% (inactive)
16 | COC(=O)c1cccc(NC2=C(Cl)C(=O)c3nc(C)ccc3C2=O)c1 | 106% (inactive)

Row | Structure (SMILES) | growth
17 | NC1CC2(CCN(c3cnc(C(=O)Nc4cc(F)cc5cccnc45)cn3)CC2)C1 | 81.7% (inactive)
18 | COC(=O)c1ccc(NC2=C(Cl)C(=O)c3nc(C)ccc3C2=O)cc1 | 50.3% (inactive)
19 | CC(Nc1c(C#N)cnc2ccc(-c3cncc(-c4n[nH]c(=O)o4)c3)cc12)c1ccccc1 (stereo unspecified) | 17.1% (inactive)
20 | CC(=O)OC[C@]12CC[C@@H](C(=O)/C=C/c3cccnc3)[C@@H]1[C@H]1CC[C@@H]3[C@@]4(C)CC[C@H](OC(C)=O)C(C)(C)[C@@H]4CC[C@@]3(C)[C@]1(C)CC2 | 18.5% (inactive)
21 | CC(O)c1cccc(/C(N)=N/C(N)=N/c2nc3ccccc3s2)c1 (stereo unspecified) | 83.2% (inactive)
22 | CC(C)=CCC[C@](C)(O)[C@H]1CC[C@]2(C)[C@@H]1CC[C@@H]1[C@@]3(C)CC[C@H](N)C(C)(C)[C@@H]3CC[C@]12C | 48.9% (inactive)
23 | Cc1ccc2c(n1)C(=O)C(Cl)=C(Nc1cccc(C)c1C)C2=O | 26.1% (inactive)
24 | C[C@]12CC[C@H]3[C@@H](CC=C4C[C@@H](O)CC[C@@]43C)[C@@H]1CC[C@@H]2[C@](C)(O)CCc1cccnc1 | 70.2% (inactive)
25 | CN1CCN(c2ccc(Nc3nc(NCCCNS(=O)(=O)c4ccc(C(F)(F)F)cc4)c4sccc4n3)cc2)CC1 | -25.2% (active)
26 | Cc1ccc2c(n1)C(=O)C(Cl)=C(Nc1cccc(C(F)(F)F)c1)C2=O | 106% (inactive)
27 | O=C(CN1CCN(c2cc(=O)[nH]c3ccc(F)cc23)CC1)N(c1ccccc1)c1ccccc1 | 107% (inactive)
28 | Cc1[nH]c(C(=O)Nc2ccc(C(N)=O)cc2N2CCOC(C)C2)c(Cl)c1Cl (stereo unspecified) | 104% (inactive)
29 | CC1(C)CC[C@]2(C(=O)O)CC[C@]3(C)C(=CC[C@@H]4[C@@]5(C)CC[C@H](NOCCCN)C(C)(C)[C@@H]5CC[C@]43C)[C@@H]2C1 | 80.9% (inactive)
30 | Cc1ccc2c(n1)C(=O)C(Cl)=C(Nc1ccc(C#N)cc1)C2=O | 102% (inactive)
31 | CC(=O)Nc1nc(C)c(-c2csc(Nc3ccccc3)n2)s1 | 41.1% (inactive)
